# Source: PubChem BioAssay (NCATS)
# Where “and” joins values, the source holds several entries; their conditions need not be identical. Equal values may be shown once. Records with an inconclusive call do not appear. The source holds several records for some structures; these can differ, active in one and inactive in another. Calls of active or inactive are those of the source. Calls follow the shape of the dose curve; as a rule, active = well fitted curve in the direction sought with a large enough effect; inconclusive = small, poorly fitted or top-dose-only effect, or another doubt; inactive = no such curve, though single readings can be large; an effect the other way counts as inactive or inconclusive.
# Columns and labels:
# [1] = target: Cytochrome P450 2C9 (Homo sapiens) (UniProt P11712); assay: qHTS Assay for Inhibitors and Substrates of Cytochrome P450 2C9 (AID 883); also: nearly all actives have a fitted effect of over 60% in size; also: potency is read from the fitted curve at half-maximal effect; as to activity change, negative = inhibition: % is scaled to controls: 0 for no effect and ±100 for the full control effect
# How it was run: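 Signal: luciferase luminescence reporting luciferin produced by CYP2C9. Conditions: 10nM enzyme, Luciferin-H 100uM at KM, 25mM KPO4, 37C, 60 min NADPH-driven reaction. Reference: 57uM sulphaphenazole as 100% inhibition.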
# [2] = target: Cytochrome P450 3A4 (Homo sapiens) (UniProt P08684); assay: qHTS Assay for Inhibitors and Substrates of Cytochrome P450 3A4 (AID 884); also: nearly all actives have a fitted effect of over 50% in size; also: potency is read from the fitted curve at half-maximal effect; as to activity change, negative = inhibition: series mostly up to about 57 µM; % is scaled to controls: 0 for no effect and ±100 for the full control effect
# How it was run: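 Luminescent readout of luciferin produced by CYP3A4 (20 nM) dealkylation of Luciferin-PPXE, 25 uM (its KM). NADPH-driven reaction ran 60 min at RT after 10 min compound preincubation; data scaled to 57 uM ketoconazole as 100% inhibition.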
# [3] = target: Cytochrome P450 3A4 (Homo sapiens) (UniProt P08684); assay: qHTS Assay for Activators of Cytochrome P450 3A4 (AID 885); also: nearly all actives have a fitted effect of over 65% in size
# How it was run: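 Human CYP3A4 dealkylates Luciferin-PPXE to luciferin, which luciferase detection converts to light. Substrate was at its KM (25uM), buffer 200mM KPO4, reaction 60 min at RT.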
# [4] = target: Cytochrome P450 2D6 (Homo sapiens) (UniProt P10635); assay: qHTS Assay for Inhibitors and Substrates of Cytochrome P450 2D6 (AID 891);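 also: luciferin methyl ether substrate demethylated by CYP2D6 with NADPH regeneration; % is scaled to controls: 0 for no effect and ±100 for the full control effect; nearly all actives have a fitted effect of over 60% in size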
# How it was run: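 Luminescent read-out of luciferin formed by 5 nM human CYP2D6 demethylating 30 uM Luciferin-ME EGE (Km level) over 60 min at room temperature after NADPH regeneration addition. Data normalized to full inhibition by 1.43 uM quinidine.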
# [5] = target: Cytochrome P450 2C19 (Homo sapiens) (UniProt P33261); assay: qHTS Assay for Inhibitors and Substrates of Cytochrome P450 2C19 (AID 899); also: nearly all actives have a fitted effect of over 60% in size; also: potency is read from the fitted curve at half-maximal effect
# How it was run: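 Signal comes from luciferase acting on luciferin released by CYP2C19-mediated hydroxylation of Luciferin-H EGE, 10uM (KM). Assay mix: 5nM enzyme, 50mM KPO4; 60 min at 37C with NADPH regeneration. Data normalized against 57uM ketoconazole.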
# Chain of Cytochrome P450 2D6 (Homo sapiens) (P10635 whole entry, looked up): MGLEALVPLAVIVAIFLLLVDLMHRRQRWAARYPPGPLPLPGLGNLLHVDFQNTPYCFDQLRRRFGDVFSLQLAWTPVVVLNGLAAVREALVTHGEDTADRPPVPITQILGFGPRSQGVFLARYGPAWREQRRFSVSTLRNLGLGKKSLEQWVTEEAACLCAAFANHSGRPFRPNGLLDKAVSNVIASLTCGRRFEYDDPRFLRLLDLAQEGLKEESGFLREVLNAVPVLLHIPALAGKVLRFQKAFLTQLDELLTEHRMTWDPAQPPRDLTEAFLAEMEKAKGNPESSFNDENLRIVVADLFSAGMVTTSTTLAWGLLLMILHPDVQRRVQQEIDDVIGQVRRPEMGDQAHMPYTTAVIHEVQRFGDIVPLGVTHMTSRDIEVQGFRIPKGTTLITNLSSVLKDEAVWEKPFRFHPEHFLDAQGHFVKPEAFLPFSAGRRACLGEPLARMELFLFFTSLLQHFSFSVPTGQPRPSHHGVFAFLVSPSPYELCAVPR
# Chain of Cytochrome P450 3A4 (Homo sapiens) (P08684 whole entry, looked up): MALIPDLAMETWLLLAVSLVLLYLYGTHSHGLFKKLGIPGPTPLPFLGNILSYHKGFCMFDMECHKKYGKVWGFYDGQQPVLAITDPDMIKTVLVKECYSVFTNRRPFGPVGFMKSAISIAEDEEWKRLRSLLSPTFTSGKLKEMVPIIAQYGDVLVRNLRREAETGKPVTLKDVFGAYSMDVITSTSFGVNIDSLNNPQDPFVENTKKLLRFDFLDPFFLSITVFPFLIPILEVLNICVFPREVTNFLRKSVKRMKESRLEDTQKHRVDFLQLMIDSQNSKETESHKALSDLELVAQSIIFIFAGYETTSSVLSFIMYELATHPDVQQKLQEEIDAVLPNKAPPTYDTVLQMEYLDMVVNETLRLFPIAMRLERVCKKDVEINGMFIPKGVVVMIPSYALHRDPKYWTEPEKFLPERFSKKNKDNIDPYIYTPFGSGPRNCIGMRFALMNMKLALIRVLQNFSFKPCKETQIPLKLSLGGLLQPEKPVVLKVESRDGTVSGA
# Chain of Cytochrome P450 2C9 (Homo sapiens) (P11712 whole entry, looked up): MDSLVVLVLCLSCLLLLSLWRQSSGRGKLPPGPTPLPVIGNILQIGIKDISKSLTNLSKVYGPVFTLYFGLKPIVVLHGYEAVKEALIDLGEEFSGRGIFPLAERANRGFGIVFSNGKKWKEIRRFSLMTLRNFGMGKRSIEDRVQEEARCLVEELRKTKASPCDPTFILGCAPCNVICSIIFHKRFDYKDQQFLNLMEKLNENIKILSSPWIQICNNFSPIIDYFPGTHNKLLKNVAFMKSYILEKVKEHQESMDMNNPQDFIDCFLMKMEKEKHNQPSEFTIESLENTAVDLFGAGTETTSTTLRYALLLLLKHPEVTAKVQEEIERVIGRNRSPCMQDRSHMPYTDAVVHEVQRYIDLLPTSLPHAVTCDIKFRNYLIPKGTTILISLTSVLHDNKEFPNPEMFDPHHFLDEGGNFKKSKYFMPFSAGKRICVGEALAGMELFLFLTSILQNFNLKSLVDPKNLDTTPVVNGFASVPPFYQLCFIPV
# Chain of Cytochrome P450 2C19 (Homo sapiens) (P33261 whole entry, looked up): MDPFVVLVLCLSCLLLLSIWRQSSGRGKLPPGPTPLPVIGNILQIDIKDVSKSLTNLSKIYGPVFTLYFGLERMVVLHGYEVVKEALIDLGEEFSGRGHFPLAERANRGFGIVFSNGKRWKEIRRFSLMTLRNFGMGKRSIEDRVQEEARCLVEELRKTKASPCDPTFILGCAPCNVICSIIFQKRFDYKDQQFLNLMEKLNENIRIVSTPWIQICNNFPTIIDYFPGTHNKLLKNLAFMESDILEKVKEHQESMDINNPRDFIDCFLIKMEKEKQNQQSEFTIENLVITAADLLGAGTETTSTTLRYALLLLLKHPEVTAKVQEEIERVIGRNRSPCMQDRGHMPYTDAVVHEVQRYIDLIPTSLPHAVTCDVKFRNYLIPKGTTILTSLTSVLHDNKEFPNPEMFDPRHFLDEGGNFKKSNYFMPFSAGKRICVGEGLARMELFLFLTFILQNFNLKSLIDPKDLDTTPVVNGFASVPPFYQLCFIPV
SMILES,Potency [1],Potency [2],"activity change, positive = activation [3]",Potency [4],"activity change, negative = inhibition [2]",Potency [5]
CC(=O)c1ccc(OC2C=CC(C#Cc3ccc(Br)cc3)OC2CO)cc1 (configuration not stated),inactive,3.16 µM (active),-77.6% [at 11.4 µM] (inactive),inactive,–,–
COC(=O)C1=C(C)N(Cc2ccccc2)[C@]23O[C@](C(=O)OC)(C(=O)N2C1c1ccccc1)C(C(=O)OC)C3C(=O)OC (some centres not stated),inactive,–,-46.5% [at 11.4 µM] (inactive),inactive,-20.8% [at 11.4 µM] (inactive),inactive
COC(=O)C/C=C\[C@@H](C)[C@@H](/C=N\O[C@@H](C)c1cc(-c2c(C)cc(C)cc2C)no1)NS(=O)(=O)c1ccc(C)cc1,2.51 µM (active),3.16 µM (active),-103% [at 11.4 µM] (inactive),–,–,–
CCCCCCC1Cc2cc(OC)c(OC)cc2C(C(C(=O)OCC)C(=O)OCC)O1 (configuration not stated),inactive,3.16 µM (active) and 1.58 µM (active),-66.2% [at 11.4 µM] (inactive) and -65.3% [at 11.4 µM] (inactive),inactive,–,–
CC1CCC2C(=O)N3C(CCC(C)[C@@H]3c3cccc(N4CCOCC4)c3)C(=O)N2C1c1cccc(Br)c1 (some centres not stated),2.51 µM (active),0.0251 µM (active),-62% [at 11.4 µM] (inactive),inactive,–,–
COC(=O)NC(c1cccc(C)c1)[C@]1(C(C)=O)CCOC1=O (some centres not stated),3.16 µM (active),0.0316 µM (active),-88.5% [at 11.4 µM] (inactive),inactive,–,–
COc1cccc([C@@H]2Oc3ccc(OC)cc3/C(=N/O[C@@H](C)CN3CCCCc4nc(C)c(C)cc43)[C@@H]2O)c1,1.58 µM (active),3.98 µM (active),-96.4% [at 11.4 µM] (inactive),–,–,–
C=CCOC(=O)C(C(C)=O)C(NC(=O)OC)c1cccc(C(F)(F)F)c1 (configuration not stated),inactive,1.58 µM (active),-104% [at 11.4 µM] (inactive),inactive,–,0.1 µM (active)
CCCNC(=O)OC[C@@H]1O[C@H](CCO/N=C(\C)CCN2CCc3nc(-c4ccccc4)c(-c4ccccc4)cc3C2)C=C[C@@H]1Oc1ccc(OC)cc1,2 µM (active),3.16 µM (active),-74.2% [at 11.4 µM] (inactive),–,–,–
Cc1ccc(S(=O)(=O)N[C@H]2COC(=O)C/C=C\[C@@H](C)COC(=O)C/C=C\[C@@H]2C)cc1,inactive,3.16 µM (active),-68.8% [at 11.4 µM] (inactive),–,–,–
CCCCC1CN2C(CCC(C)C2c2ccc(Br)cc2)C(=O)O1 (configuration not stated),inactive,3.98 µM (active),-38.2% [at 11.4 µM] (inactive) and -43.4% [at 11.4 µM] (inactive) and -62.6% [at 11.4 µM] (inactive),inactive,–,–
COC(=O)C1=C(C)N(Cc2ccccc2)[C@]23O[C@](C(=O)OC)(C(=O)N2C1c1ccccc1)C1CCOC(=O)C13 (some centres not stated),inactive,2.51 µM (active),-70.4% [at 11.4 µM] (inactive),inactive,–,inactive
C#CCC(C(=O)OC)(C(=O)OC)C(C[N+](=O)[O-])c1ccccc1 (configuration not stated),inactive,3.16 µM (active),-77% [at 11.4 µM] (inactive),inactive,–,inactive
CN(C)c1cccc(OC2C=CC(C#Cc3ccccc3)OC2CO)c1 (configuration not stated),inactive,3.98 µM (active),-83.1% [at 11.4 µM] (inactive),inactive,–,–
COc1ccc(/C=C/C(=O)c2ccc(OC)cc2O)cc1,inactive,3.16 µM (active),-92.3% [at 11.4 µM] (inactive),inactive,–,–
CC1CN2C(CCC(C)C2c2ccc(Br)cc2)C(=O)O1 (configuration not stated),inactive,–,-51.1% [at 11.4 µM] (inactive),inactive,-15.8% [at 11.4 µM] (inactive) and -28.1% [at 11.4 µM] (inactive),inactive and 501 nM (active)
CCC(=O)[C@]12O[C@@]3(C4C(=O)OCCC41)N(Cc1ccccc1)C(C)=C(C(=O)OC)C(c1ccccc1)N3C2=O (some centres not stated),inactive,1.26 µM (active),-106% [at 11.4 µM] (inactive),inactive,–,inactive
COc1ccc(OC2C=CC(C#Cc3ccc(Br)cc3)OC2CO)c(C(C)(C)C)c1 (configuration not stated),3.16 µM (active),3.98 µM (active),-84.8% [at 11.4 µM] (inactive),inactive,–,–
CCOC(=O)OCC1OC(CCc2ccccc2)CCC1Oc1ccc(OC)cc1 (configuration not stated),inactive,3.98 µM (active),-68.7% [at 11.4 µM] (inactive),inactive,–,–
CC(=O)OCC1OC(C#CCCc2ccccc2)C=CC1OC(C)=O (configuration not stated),inactive,3.16 µM (active),-61.8% [at 11.4 µM] (inactive),inactive,–,–
